From PubChem BioAssay (NCATS)
Results filed as inconclusive are left out. Values without a mark were called inactive. Calls of active or inactive are those of the source. Calls follow the shape of the dose curve; as a rule, active = well fitted curve in either direction with a large enough effect (not every such curve was filed as active); inconclusive = small, poorly fitted or top-dose-only effect, or another doubt; inactive = flat fitted curve, though single readings scatter.

Target: Mitogen-activated protein kinase 10 (Mus musculus) (UniProt Q61831)
Assay: JNK3 AlphaScreen Assay (AID 530);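 also: kinase came from lysate of stimulated human HepG2 cells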
Details: JNK3 lysate, c-Jun phosphorylation; series mostly up to 57.1 µM
Source text: NIH Chemical Genomics Center [NCGC]
NIH Molecular Libraries Screening Centers Network [MLSCN]
The c-jun N-terminal kinase (JNK) family are serine/threonine protein kinases that phosphorylate c-jun, a component of the transcription factor […] (AP-1). JNK kinases are members of the mitogen-activated protein kinase family including the extracellular regulated kinases and p38 kinases. Three JNK genes (JNK 1, 2, and 3) have been identified in humans so far. JNK1 and JNK2 have a broad distribution and JNK3 is primarily found in neuronal tissues and cardiac myocytes.
JNK3 has been under consideration as a target for the treatment of neurodegenerative disorders. […] JNK pathway is also involved in pathological process in a mouse model of Parkinson's disease (Xia et al., 2001).
Given these potential tissue distributions and links to neuroprotection, JNK3 inhibitors should provide useful investigational tools to study the role of this kinase in several diseases including, arthritis, stroke, myocardial infarction, ischemic injury and Parkinson's disease.
A homogeneous AlphaScreen is developed to measure the activity of JNK3. AlphaScreen is a two bead-based proximity-dependent chemical energy transfer luminescent assay platform. The phosphorylation of a biotinylated c-jun substrate by JNK3 can be detected with an antibody raised against phosphorylated c-jun. This process brings streptavidin donor beads and Protein-A acceptor beads to within a proximity range of <200 nm, and subsequently lead a chemical luminescent reaction upon exciting donor beads with 680 nm laser excitation light. Inhibition of JNK3 activity by small molecules and subsequent decrease in the antibody binding to biotinylated c-jun could attenuate or abolish this chemical luminescent reaction.
Yang DD, Kuan CY, Whitmarsh AJ, Rincon M, Zheng TS, Davis RJ, Rakic P and Flavell RA (1997) Absence of excitotoxicity-induced apoptosis in the hippocampus of mice lacking the Jnk3 gene. Nature 389:865-870. [PMID: 9349820]
Herdegen T, Claret FX, Kallunki T, Martin-Villalba A, Winter C, Hunter T, and Karin M (1998) Lasting N-terminal phosphorylation of c-Jun and activation of c-Jun N-terminal kinases after neuronal injury. J.Neurosci. 18:5124-5135. [PMID: 9651196]
Xia XG, Harding T, Weller M, Bieneman A, Uney JB and Schulz JB (2001) Gene transfer of the JNK interacting protein-1 protects dopaminergic neurons in the MPTP model of Parkinson's disease. Proc.Natl.Acad.Sci.U.S.A. 98:10433-10438.
NCGC Assay Protocol Summary:
GST-cJun (1-79) (Stratagene, La Jolla CA, #205145) was biotnylated by PerkinElmer (PerkinElmer-BioSignalInc. Montreal, Canada) and was detectable by the streptavidin Donor beads. Anti-(phospho)cJun (Ser73) antibody was from UpState (Charlottesvilles, VA, #06-659). JNK3-containing lysates were generated from HepG2 cells and pre-activated by interleukin1-beta and tumor necrosis factor alpha. All reagents were stored at -20 C before using. Phosphorylated biotinylated-GST-cJun was recognized by Anti-(phospho)cJun (Ser73) antibody and this process brings acceptor and donor beads together. Therefore JNK3 phosphorylation of cJun can be measured by Alpha reading by EnVision (PerkinElmer, Boston, MA).
The composition of kinase buffer was (in mM) 20 tris- HCl (pH 7.6) 10 MgCl2, 1 DTT, and 0.1 Na3VO4 and 0.01% Tween-20. Beads were diluted in detection buffer containing (in mM) 20 tris-HCl (pH 7.7), 20 NaCl and 80 EDTA and 0.3% BSA. The assay was performed at room temperature. All compounds were screened as titrations from 0.6 nM to 46 uM final concentration. The assay was performed in 1536-well format (white solid bottom and untreated) as follows:
Sequence,Parameter,Value,Description
1,Reagent,3 uL,Biotin-GST-cJun, Anti-(phospho)cJun and pre-activated JNK3-containing lysates
2,Compound,23 nL,Final concentration was 0.6nM to 46uM
3,Time,15 minutes,Room Temperature
4,Reagent,1 uL,ATP final concentration 10uM
6,Reagent,0.5 uL,2ng/well bead mixture
[…]
% is scaled to controls: 0 for no effect and ±100 for the full control effect.

Structure (SMILES) | outcome | activity change, negative = inhibition
C[C@H]1CCC[C@H](O)CCCCCc2cc(O)cc(O)c2C(=O)O1 | inactive | –
c1ccc2cc(CC3=NCCN3)ccc2c1 | inactive | –
CCN(CCCl)Cc1ccccc1Br | inactive | –
NNC(N)=O | inactive | –
CCCN(CCC)[C@H]1CCc2c(F)ccc(O)c2C1 | inactive | –
CN1CCC(c2c[nH]c3ccc(O)cc23)CC1 | inactive | –
CCCCCl | inactive | –
Cc1cc(C)cc(C(=O)OC2C[C@H]3CC[C@@H](C2)N3C)c1 (stereo not given in full) | inactive | –
NCCc1ccc(S(=O)(=O)F)cc1 | inactive | –
COc1ccc2[nH]cc(CCN)c2c1 | inactive | –
CC(C)(C)c1cc(O)ccc1O | inactive | –
CCOC(=O)c1ccccc1C(=O)OCC | inactive | –
C[N+](C)(C)CC#CCOC(=O)Nc1cccc(Cl)c1 | inactive | –
CC(C)(C)c1cc(C=C(C#N)C#N)cc(C(C)(C)C)c1O | inactive | –
O=C1CCO1 | inactive | –
O=CC=O | inactive | –
Cc1sc2ccccc2c1CC1=NCCN1 | inactive | –
CNC(=O)OCC[N+](C)(C)C | inactive | –
N[C@@H](Cn1oc(=O)[nH]c1=O)C(=O)O | inactive | –
CCCN1CCc2cc(O)cc3c2[C@H]1Cc1ccc(O)c(O)c1-3 | inactive | –

Structure (SMILES) | outcome | activity change, negative = inhibition
[O]=[Cr](=[O])([OH])[O][Cr](=[O])(=[O])[OH] | inactive | –
O=C1C=CC(=O)C=C1 | inactive | –
Cc1c2ccncc2c(C)c2c1[nH]c1ccccc12 | inactive | –
[Cl-].[Cl-].[Hg+2] | inactive | –
C[C@@H](Cc1ccccc1)NCCC(c1ccccc1)c1ccccc1 | inactive | –
CC(C)CCON=O | inactive | –
CC(C)NP(=O)(NC(C)C)OP(=O)(NC(C)C)NC(C)C | inactive | –
c1cc2c(c(NC3=NCCN3)c1)CCCC2 | – | 3.19% [at 11.4 µM]
ClC(Cl)(Cl)Cl | inactive | –
CP(=O)(O)C1=CCNCC1 | inactive | –
NC(=O)c1cc(N2CC2)c([N+](=O)[O-])cc1[N+](=O)[O-] | inactive | –
C[C@H]1CC[C@@H]2[C@@H](C)[C@H]3[C@H](C[C@H]4[C@@H]5CC=C6CC(O[C@@H]7O[C@H](CO)[C@H](O)[C@H](O[C@@H]8O[C@H](CO)[C@@H](O)[C@H](O)[C@H]8O)[C@H]7O[C@H]7O[C@@H](C)[C@H](O)[C@@H](O)[C@H]7O)CC[C@]6(C)[C@H]5CC[C@]34C)N2C1 (stereo not given in full) | inactive | –
NCCc1c[nH]c2ccc(C(N)=O)cc12 | inactive | –
CCCCCCC(C)(C)c1ccc([C@@H]2C[C@H](O)CC[C@H]2CCCO)c(O)c1 | inactive | –
O=P(O)(O)C(Cl)(Cl)P(=O)(O)O | inactive | –
CCS(=O)(=O)Nc1cccc(C(=C2CCCCC2)c2cnc[nH]2)c1 | inactive | –
CCCN(CCC)CCc1ccc(O)c(O)c1 | inactive | –
CCCCCCCCOC(=O)c1ccccc1C(=O)OCCCCCCCC | inactive | –
NC(=O)CI | inactive | –
c1ccc2c(N3CCNCC3)cccc2c1 | inactive | –
